About 83,000 compounds went through this panel and 20% of them were active in at least one assay; those are over-represented in the sample as a whole.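 Single-dose data. Exposure time 48 hours. Values below 10 considered active.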 A number with no mark means an inactive call. The source made the active and inactive calls.

This assay deals with MDA-MB-468 breast. Description: NCI-60 one-dose screen, 48 h (100 = growth as untreated, 0 = no growth, -100 = all killed). The note with it: 10 µM unless noted.
For the compound `C#CCOc1ccc(/C=N\Nc2nc(-c3ccc(C)cc3)cs2)cc1OC`, the growth is 70.7%. `CCCN(CCC)CN(CCC)CCC`: the growth was 106%. As to `CCCCCSc1ccc2nc(NC(=O)OCCC)sc2c1`, the growth is 9.55% (active). With `CNCCNc1nc2ccccc2c2c(=O)c3cccc(C)c3sc12` the figure was -14.9% (active); with `CCCCCCCCCCn1cc[n+](C)c1`, -42.1% (active); with `CC(=O)CC1CCCC1c1ccc2ccccc2c1` (stereo not given), 101%. For the compound `COc1cccc2cc(N(C)c3nc(C)nc4ccsc34)ccc12`, the growth was 20.2%.

As to `COc1ccc(COC(C)=O)cc1`, the growth was 108%. For `O=C(Nc1cccc(C(F)(F)F)c1)Nc1cccc(C(F)(F)F)c1`, the growth is -6.39% (active). As for `Clc1ccccc1N=Cc1ccc2c(c1)OCO2`, the growth is 101%. Consider `CCOC(=O)c1sc(Nc2ccc(Cl)cc2)nc1C`, for which the growth is -13.9% (active).

For the compound `COc1cccc2c(=O)c3c(sc12)c(NCCCN)nc1ccccc13`, the growth was -8% (active).

Take `Cc1ccc(Nc2nnc(-c3ccc(Cl)cc3)o2)c(C)c1`: the growth was 75.4%. Turning to `CCN1C(=O)N(CC)C2Nn3c(s/c(=C\c4ccccc4Br)c3=O)=NC21` (stereo not given), the growth was 12.3%. Consider `Nc1ccc(Oc2ccccc2)c(Cl)c1`, for which the growth was 92.1%. With `CCS(=O)(=O)c1ncnc2nc[nH]c12` the figure was 105%.

Consider `O=C(Nc1cccc(Cn2c(=O)[nH]c3ccc(Oc4ncccn4)cc3c2=O)c1)c1ccc(Cl)cc1`, for which the growth is 16.8%. With `COc1ccc(-c2cc(-c3ccc(Cl)cc3)nc(SCCCC(=O)NO)n2)cc1` the figure was -56.2% (active). For `O=C(Nc1nc(-c2ccccc2Cl)cs1)c1cc(-c2ccccc2)nc2ccc(Cl)cc12`, the growth is 90.9%.

As for `C#Cc1cc(C(=O)Nc2ccc(CN3CCN(C)CC3)c(C(F)(F)F)c2)ccc1C`, the growth was 66.5%.

On to `Nc1nc(N=Nc2ccc(O)cc2)cc(=O)[nH]1`, for which the growth is 91.5%.

Take `COCCOC(C)C(/C=N/NC(N)=S)=N/NC(N)=S` (stereo not given): the growth was 7.98% (active). Take `CC(=O)Nc1ccc(S(=O)(=O)N2C(=O)CCC2C(=O)Nc2ccccc2)cc1` (stereo not given): the growth was 40.3%. As for `Cc1nc(-c2cn3c(n2)-c2ccc(-c4cnn(C(C)(C)C(N)=O)c4)cc2OCC3)n(C(C)C)n1`, the growth was -20.6% (active). `CC(N)C(Cc1ccc(Cl)cc1)c1ccc(Cl)cc1` (stereo not given): the growth is 41.6%. For the compound `O=C(Cn1cc(CN2C(=O)c3ccccc3S2(=O)=O)nn1)Nc1ccc([N+](=O)[O-])cc1Cl`, the growth is 103%.

Regarding `C=CCN1C(=O)/C(=c2\sc3n(c2=O)C2C(NN=3)N(CC)C(=O)N2CC)c2ccccc21` (stereo not given), the growth is 16.3%. `Oc1ccc(O)c(-c2ccccc2)c1`: the growth is 33.2%.

In the case of `O=C(NCc1cn(Cc2cccc(Oc3ccccc3)c2)nn1)c1cccnc1Nc1ccc(F)cc1`, the growth is 33.5%. With `c1nc2ccc(-c3cc4ccc5[nH]ncc5c4c4c3CCCC4)cc2[nH]1` the figure was 17.1%; with `CN1C(=O)C(C(=O)/C=C/c2ccccc2C(=O)O)C(=O)N(C)C1=O`, 102%. `C/C(=N/NC(N)=S)c1ccc(Nc2nc(SCC(C)C)nc(-c3ccc(F)cc3)c2C#N)cc1`: the growth is -19.4% (active). For `COc1cccc2c1C=C1CCCCC3=Cc4c(OC)cccc4OC13O2` the value was 19%; for `CC(C)C(/C=C/c1[nH]ncc1-c1cc(Cl)ccc1O)N1CCOCC1` (stereo not given), 84.9%.

Take `O=C(Cc1ccc(/C=C/C(=O)c2ncc[nH]2)cc1)Nc1cc(C(F)(F)F)cc(C(F)(F)F)c1`: the growth is 65.3%. With `Cc1cc(N2CCOCC2)nc(N[C@@H]2CCC[C@H](Nc3ccnc4cc(Cl)ccc34)C2)n1`, the growth is -6.14% (active). As to `CCOC(=O)/C(C#N)=C1/C(=O)Nc2ccccc21`, the growth was 134%.

As to `Nc1ccc(Br)cn1`, the growth was 93.6%.

As for `O=C(Nc1cccc([N+](=O)[O-])c1)c1ccc(Cl)c(Cl)c1`, the growth was 64.2%. As to `O=[N+]([O-])c1c(Cl)ncnc1Cl`, the growth was 101%.

The values are drawn from PubChem BioAssay (NCI).
